Results from PubChem BioAssay (NCI).
Compounds without any hit were thinned out: in the full panel of roughly 83,000, 20% have a hit.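 Single-dose data. Exposure time 48 hours. Values below 10 considered active.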 Active and inactive are the calls of the source.

tested on: UACC-62 melanoma; experiment: NCI-60 one-dose screen, 48 h (100 = growth as untreated, 0 = no growth, -100 = all killed); settings: 10 µM unless noted

Structure (SMILES)	growth
O=Cc1ccc([N+](=O)[O-])s1	80.2% (inactive)
CC(C)(C)n1cc(-c2ccnc(NCCCNS(=O)(=O)c3ccc(F)cc3)c2)c(-c2cccc(F)c2)n1	72.7% (inactive)
O=C1C(Cl)=C(Nc2ccc(O)cc2)C(=O)N1Cc1ccc(Cl)cc1	65.3% (inactive)
COc1cc(CNC(=O)CCCC/C=C/C(C)C)ccc1OCc1nnc(Nc2ccc([N+](=O)[O-])cc2)o1	39.6% (inactive)
O=C(N/N=C/c1ccc(F)cc1)c1ccc(C(F)(F)F)nc1Nc1cccc(C(F)(F)F)c1	-6.64% (active)
C=C(C)[C@@H]1CC[C@]2(C(=O)NCCNCCN)CC[C@]3(C)[C@H](CC[C@@H]4[C@@]5(C)C/C(=C/c6ccncc6)C(=O)C(C)(C)[C@@H]5CC[C@]43C)[C@@H]12	86.6% (inactive)
O=C(COc1ccc(-c2nc3ccccc3[nH]2)cc1)N=Nc1c(O)[nH]c2ccc(Cl)cc12	100% (inactive)
C/C(=N/O)c1ccc(F)cc1	78.3% (inactive)
COc1ccc(C2=Nc3c/c(=C\c4c(O)[nH]c5ccc(Cl)cc45)ccc3=N2)cc1	48.1% (inactive)
CCOC(=O)c1cnc2ccccc2c1Cl	95.2% (inactive)
CCCc1cc(NC)nc(S(=O)(=O)CC)n1	93.8% (inactive)
COc1ccc(/C=C2\C(=O)N=C3N2NC(c2cc(Br)ccc2O)C=C(C)N3c2ccccc2)cc1 (stereo not given)	90.6% (inactive)
O=S(=O)(NCCNc1nccc(-c2c(-c3cccc(F)c3)nc3occn23)n1)c1ccc(Br)cc1	77.5% (inactive)
CCn1cc(C(=O)N/N=C/c2cccs2)c(=O)c2cc(F)c(N3CCNC(C)C3)c(F)c21 (stereo not given)	96.5% (inactive)
Cn1c(=O)c2[nH]c(N/N=C/c3ccccc3Br)nc2n(C)c1=O	96.6% (inactive)
CCCCCCNC(=O)Oc1ccc(/C(=C(/C)Cc2ccc(OC)cc2)c2ccc(OCCCN(C)C)cc2)cc1	-25.1% (active)
O=C(OCc1ccc2cccc(O)c2n1)N1CCN(C(=O)c2cc3cc(F)ccc3[nH]2)CC1	-93.8% (active)
CC(=O)[C@@H]1CCC=C2CC[C@]3(C)[C@@H](CC[C@@H]4[C@@]5(C)CCCNC(C)(C)[C@@H]5CC[C@]43C)[C@H]21	-79% (active)
O=c1oc2ccc([N+](=O)[O-])cc2cc1Br	101% (inactive)
S=C(Nc1ccc(-c2nc(N3CCOCC3)c3cccn3n2)cc1)Nc1cccnc1	25.4% (inactive)

Structure (SMILES)	growth
O=C1/C(=C/c2ccc(-c3ccc(Br)cc3)o2)SC(=S)N1CCc1ccc(O)cc1	49.6% (inactive)
CCOC(=O)CSc1ncnc2c1c(-c1ccccc1)c(-c1ccccc1)n2-c1ccc(C)cc1	57.1% (inactive)
CCNc1cc(-c2cccc(OC(F)(F)F)c2)nc2ccc(N3CCCC3)cc12	50.7% (inactive)
CCCCNC(=O)Oc1ccc(/C(=C(/CC)Cc2ccccc2)c2ccc(OCCN3CCCCCC3)cc2)cc1	24% (inactive)
COc1ccc(-c2nc3c(c(-c4ccccc4)nn3-c3ccccc3)c(-c3ccc(N4CCOCC4)cc3)c2C#N)cc1	91.1% (inactive)
COc1cc(-c2csc(NC(=O)c3cc(-n4cnc(C)c4)cc(C(F)(F)F)c3)n2)cc(OC)c1OC	44.1% (inactive)
COc1cc(CNS(=O)(=O)c2ccc(C)cc2)ccc1OCc1cn(-c2ccc(Br)cc2)nn1	94.3% (inactive)
Nc1ncnc2c1N=C(c1ccc3c(c1)OCO3)CC(c1ccc([N+](=O)[O-])cc1)N2 (stereo not given)	64.8% (inactive)
COc1ccc(-c2nc3c(c(-c4ccccc4)nn3-c3ccccc3)c(-c3ccc(N4CCN(C)CC4)cc3)c2C#N)cc1	100% (inactive)
CCOC(=O)C(=Cc1cccc(Cl)c1)C(=O)OCC	-9.18% (active)
O=C1NC(=O)c2c1c1c3ccccc3ccc1c1[nH]c3ccc(Br)cc3c21	29.9% (inactive)
CC1(c2ccccc2O)NN=C(/N=C/c2cccc([N+](=O)[O-])c2)N1C(Cc1c[nH]c2ccccc12)C(=O)O (stereo not given)	77.6% (inactive)
CCOP(=O)(OCC)c1nc(-c2ccccc2)oc1NCc1cccnc1	106% (inactive)
CCOC(=O)c1cn2ncnc(Oc3ccc(NC(=O)NC4CCCCC4)c(Cl)c3)c2c1C	80.4% (inactive)
COC(=O)c1cc(-c2ccccc2)[nH]c1N/N=C/c1c(Cl)cccc1Cl	42.4% (inactive)
COc1ccc(-c2nnc(-c3ccc4c(c3)nc(-c3ccncc3)n4C3CCCCC3)o2)cc1	68.3% (inactive)
CC(C)(C)c1cc(-c2nc3ccc(N4CCN(S(C)(=O)=O)CC4)cc3[nH]2)cc(C(C)(C)C)c1O	94.5% (inactive)
CCCCN1C(=O)/C(=c2\sc3n(c2=O)C2C(NN=3)N(CC)C(=O)N2CC)c2ccccc21 (stereo not given)	18.9% (inactive)
N#Cc1nn(-c2cc(=O)[nH]c3ccc(Cl)cc23)c(N)c1C#N	81.9% (inactive)
Cc1ccc(-n2c(=S)[nH]c3sc4c(c3c2=O)CCC(=O)C4)cc1	10.3% (inactive)
